Data taken from PubChem BioAssay AID372 (MTDP, 2006).
Out of some 100,000 compounds screened, about 770 (0.77%) were called active. Cut-off read from the data, not from the text of the source: active = inhibition above about 50%; inactive = the rest. For the sample, actives were picked, then their nearest neighbours and some compounds at random.

target: Gag-Pol polyprotein (Human immunodeficiency virus type 1 group M subtype B (isolate HXB2)) (UniProt P04585); test: RNase H inhibition, HIV 1 Gag Pol polyprotein, FRET biochemical assay, screening (AID 372); conditions: HIV-1 RT RNase H, FRET RNA/DNA substrate fluorescence; at 10 µM; stronger effect = higher value

Row | SMILES | inhibition
1 | CCOc1cc(C(=O)Nc2ccc(OC)c(Cl)c2)cc(OCC)c1OCC | 8% (inactive)
2 | O=c1[nH]c(=O)n(Cc2ccccc2)c(O)c1C=Nc1ccc(F)cc1 | 22% (inactive)
3 | Cc1cc(NC(=O)c2ccc(-c3ccc(Cl)cc3)o2)ccc1NC(=O)c1ccco1 | 11% (inactive)
4 | CCOC(=O)C(CC)P(=O)(c1ccccc1)c1ccccc1 (centres undefined) | 0% (inactive)
5 | CCc1c(C#N)c(N)nc(SCC(=O)c2ccc(C)cc2)c1C#N | 13% (inactive)
6 | Cc1sc(NC(=O)c2ccc(-c3ccccc3)cc2)c(C(N)=O)c1C | 13% (inactive)
7 | Cc1ccc2oc(-c3ccc(C)c(NC(=O)c4cccc(Cl)c4Cl)c3)nc2c1 | 54% (active)
8 | COc1cc(/C=N/NC(=O)COc2ccc(C(C)(C)CC(C)(C)C)cc2[N+](=O)[O-])ccc1OC(=O)c1ccc([N+](=O)[O-])cc1 | 28% (inactive)
9 | Cc1cccc(-n2c(C)cc(/C=N/NC(N)=O)c2C)c1 | 29% (inactive)
10 | COc1cc(C=C2C(=O)NC(=O)NC2=O)ccc1OCc1c(C)no[n+]1[O-] | 6% (inactive)
11 | O=C(COc1ccc(Cl)cc1Cl)Nc1ccc(-c2ccccc2)cc1 | 7% (inactive)
12 | O=C(/C=C/c1ccc2c(c1)OCO2)Nc1ccccn1 | 6% (inactive)
13 | COc1cc(/C=N/N2C(=O)C3C4C=CC(CC4)C3C2=O)cc(I)c1O (centres undefined) | 0% (inactive)
14 | Cc1ccccc1OCCNc1cc(N2CCOCC2)ccc1[N+](=O)[O-] | 10% (inactive)
15 | Cc1ccc2oc(-c3ccc(NC(=O)c4ccc(C)c(C)c4)cc3)nc2c1 | 20% (inactive)
16 | CCc1ccc2oc(-c3ccc(NC(=O)c4sc5ccccc5c4Cl)cc3)nc2c1 | 50% (active)
17 | C=CCNC(=O)Nc1ccc2nc3c4ccccc4c4ccccc4c3nc2c1 | 51% (active)
18 | CCOc1ccc(N(CC(=O)Nc2ccc(C)c(Cl)c2)S(C)(=O)=O)cc1 | 56% (active)
19 | O=C(COc1ccc(Br)cc1Cl)NCc1cccnc1 | 0% (inactive)
20 | CC(=O)Nc1ccc(C(=O)Nc2ccc(Cl)cc2Cl)cc1 | 0% (inactive)
21 | Cc1sc(NC(=O)/C=C/c2ccc(Cl)cc2Cl)c(C(N)=O)c1C | 26% (inactive)
22 | CC1=NN(c2ccc(S(N)(=O)=O)cc2)C(=O)/C1=C\c1ccc(-c2ccc([N+](=O)[O-])cc2)o1 | 63% (active)

Row | SMILES | inhibition
23 | C=CCOC(=O)C1=C(C)NC2=C(C(=O)CCC2)C1c1ccc(OCc2ccccc2)c(OC)c1 (centres undefined) | 15% (inactive)
24 | CCOc1cc(/C=C/C(=O)O)c(Br)cc1OC | 8% (inactive)
25 | O=C(Nc1ccc2oc(-c3ccccc3)nc2c1)c1ccc(-c2ccc([N+](=O)[O-])cc2)o1 | 54% (active)
26 | CC(=O)c1ccc(C)cc1OC(=O)c1ccc(Cl)cc1 | 21% (inactive)
27 | CCOc1ccc(NC(=O)CN(c2ccc(Br)cc2)S(=O)(=O)c2ccccc2)cc1 | 17% (inactive)
28 | Cc1cc(C(=O)Nc2cc(-c3nc4ccccc4s3)ccc2Cl)ccc1[N+](=O)[O-] | 52% (active)
29 | O=C(/C=C/c1cccs1)Nc1ncc(Cc2ccccc2Cl)s1 | 4% (inactive)
30 | Cc1cc2ncn(S(=O)(=O)c3ccc(Cl)c([N+](=O)[O-])c3)c2cc1C | 23% (inactive)
31 | O=C(COc1ccccc1)Nc1ccc(-c2nc3cc(Cl)ccc3o2)cc1 | 23% (inactive)
32 | O=C1NC(=O)N(Cc2ccco2)C(=O)/C1=C\c1ccc(-c2ccc([N+](=O)[O-])cc2)o1 | 17% (inactive)
33 | CCOc1cc(C(=S)N2CCOCC2)cc(Br)c1O | 13% (inactive)
34 | COc1ccc(C2NC(=S)NC(C)=C2C(=O)Nc2ccc(C)c(Cl)c2)cc1 (centres undefined) | 10% (inactive)
35 | CCC(C)c1ccc(NC(=O)Cc2ccc(Cl)cc2)cc1 (centres undefined) | 10% (inactive)
36 | O=C(O)C1CCC(c2ccccc2)CC1 (centres undefined) | 4% (inactive)
37 | CN1C(=O)C(=Cc2ccc(I)o2)C(=O)N(C)C1=S | 21% (inactive)
38 | O=C(/C=C/c1ccc(F)cc1)Nc1cccc2cccnc12 | 7% (inactive)
39 | CCCCCCCNC1CC(=O)N(c2ccc(OCCC)cc2)C1=O (centres undefined) | 6% (inactive)
40 | CCOCCOC(=O)C1=C(C)NC2=C(C(=O)CCC2)C1c1ccc(CC)cc1 (centres undefined) | 12% (inactive)
41 | Clc1cccc(-c2ccc(/C=N/Nc3nc4ccccc4s3)o2)c1 | 4% (inactive)
42 | COc1ccccc1C/C(N)=N/OC(=O)Cc1ccc(Cl)cc1 | 22% (inactive)
43 | CCOc1ccc(C(=O)NC(=S)Nc2ccc([N+](=O)[O-])cc2OC)cc1Cl | 50% (active)
44 | Cc1cc(C)c(C=Nc2cc([N+](=O)[O-])ccc2C)c(C)c1 | 11% (inactive)

Row | SMILES | inhibition
45 | O=C(O)c1cc(-c2ccc(C=C3C(=O)c4ccccc4C3=O)o2)ccc1O | 11% (inactive)
46 | CC(=O)c1cccc(NC(=O)/C(=C/c2ccc(Br)cc2)NC(=O)c2ccccc2)c1 | 6% (inactive)
47 | Cc1cc(C)cc(OCC(=O)Nc2cccc(-c3nc4ccccc4s3)c2)c1 | 53% (active)
48 | COc1ccc(S(=O)(=O)N(CC(=O)NCc2ccccc2)Cc2ccccc2)cc1 | 10% (inactive)
49 | Cc1ccn2c(-c3csc(Nc4ccc(O)cc4)n3)c(C)nc2c1 | 8% (inactive)
50 | COC(=O)c1sccc1NS(=O)(=O)c1ccc(Cl)cc1 | 70% (active)
51 | COc1cccc(/C=N\NC(=O)CNc2ccccc2C)c1 | 5% (inactive)
52 | S=C(NCCc1c[nH]c2ccccc12)Nc1ccc(Cl)c(Cl)c1 | 49% (inactive)
53 | COc1ccc(C(=O)Nc2ccc(Cc3ccncc3)cc2)cc1OC | 6% (inactive)
54 | O=C(Nc1ccc(NC(=O)c2ccc(Cl)cc2Cl)c(Cl)c1)c1ccccc1 | 3% (inactive)
55 | N#Cc1c(-c2ccc(Br)cc2)cc(-c2ccco2)c(C#N)c1N | 58% (active)
56 | CCOc1cc(/C=C(/C#N)C(=O)Nc2ccc(O)cc2)ccc1OC | 8% (inactive)
57 | COc1ccc(N/C(C)=C/C(=O)ONC(=O)c2ccccc2)cc1 | 5% (inactive)
58 | O=C(NCc1ccco1)c1ccc(Cl)cc1 | 0% (inactive)
59 | Cc1ccc(-c2nc3cc(Cl)cc(Cl)c3o2)cc1N | 0% (inactive)
60 | CC(C)c1cc(C(C)C)c(S(=O)(=O)NNC(=O)c2ccncc2)c(C(C)C)c1 | 1% (inactive)
61 | O=C(Cc1csc(-c2ccccc2)n1)Nc1nccs1 | 0% (inactive)
62 | CCc1ccc2oc(-c3ccc(NC(=S)NC(=O)c4cccc(F)c4)cc3)nc2c1 | 59% (active)
63 | Cc1ccc2oc(-c3cccc(NC(=O)c4ccc(-c5ccc([N+](=O)[O-])cc5)o4)c3C)nc2c1 | 20% (inactive)
64 | CCOC(=O)c1c(C)oc2ccc(N(C(=O)c3ccncc3)S(=O)(=O)c3ccc(C)cc3)cc12 | 62% (active)
